The results in this text go back to PubChem BioAssay (EPA / NIEHS).

Results filed as inconclusive are left out. More than one record can exist for a structure, and the calls need not agree. Active and inactive are the calls of the source. The calls were made as follows: active = hit-call score of the fitted dose curve at least 0.9, where 1 is the maximum; inconclusive = response in the unintended direction; inactive = score below 0.9.

human Peroxisome Proliferator-activated Receptor alpha (PPARa), PPARA (gene 5465), sequence (Q07869 whole entry, looked up): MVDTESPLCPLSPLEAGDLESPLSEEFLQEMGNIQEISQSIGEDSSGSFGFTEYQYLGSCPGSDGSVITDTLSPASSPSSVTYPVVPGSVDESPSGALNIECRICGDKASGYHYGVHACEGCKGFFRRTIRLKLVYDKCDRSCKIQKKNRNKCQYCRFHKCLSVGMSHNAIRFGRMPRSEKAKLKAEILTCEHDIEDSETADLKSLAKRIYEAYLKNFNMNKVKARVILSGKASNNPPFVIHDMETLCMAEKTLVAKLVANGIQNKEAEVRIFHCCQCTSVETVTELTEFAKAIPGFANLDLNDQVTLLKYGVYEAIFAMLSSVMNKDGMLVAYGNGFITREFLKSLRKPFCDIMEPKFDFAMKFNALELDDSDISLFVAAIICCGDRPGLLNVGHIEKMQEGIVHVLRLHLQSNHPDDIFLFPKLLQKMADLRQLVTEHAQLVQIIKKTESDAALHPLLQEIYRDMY

The target of this assay is human Peroxisome Proliferator-activated Receptor alpha (PPARa), PPARA (gene 5465) (UniProt Q07869). Nature of the assay: ATG_PPARa_TRANS: Attagene TRANS-FACTORIAL HepG2 Assay for human Peroxisome Proliferator-activated Receptor alpha (PPARa) (AID 2283001).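 As to AC50: potency for gain of reporter signal over DMSO so agonist or activator.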 As to the method:
ATG_TRANS is a cell-based, multiplexed-readout assay that uses HepG2, a human liver cell line, with measurements taken at 24 hours after chemical dosing in a 24-well plate.ATG_PPARa_TRANS is one of 30 assay component(s) measured or calculated from the ATG_TRANS assay. It is designed to make measurements of mRNA induction, a form of inducible reporter, as detected with fluorescence intensity signals by Reverse transcription polymerase chain reaction (RT-PCR) and Capillary electrophoresis technology.Data from the assay component ATG_PPARa_TRANS was analyzed into 1 assay endpoint. This assay endpoint, ATG_PPARa_TRANS, was analyzed in the positive analysis fitting direction relative to DMSO as the negative control and baseline of activity. Using a type of inducible reporter, measures of mRNA for gain-of-signal activity can be used to understand the reporter gene at the transcription factor-level as they relate to the gene PPARA. Furthermore, this assay endpoint can be referred to as a primary readout, because this assay has produced multiple assay endpoints where this one serves a reporter gene function. To generalize the intended target to other relatable targets, this assay endpoint is annotated to the nuclear receptor intended target family, where the subfamily is non-steroidal.
Human liver HepG2 cells are transiently transfected with multiple reporter transcription units (MRTUs) in 6-well plates using FuGene 6 reagent (Roche; 3 ml FuGene/1 mg DNA). The MRTU constructs are regulated by a cis-regulating element (promoter). […] A major difference between the CIS and TRANS system is that in CIS activities of endogenous TFs are measured, whereas the TRANS assay evaluates changes in activities of exogenous, chimeric NR-Gal4 proteins. […] At the end of 24 hour incubation, total RNA was isolated using TriZol reagent (Invitrogen). The isolated RNA is then reverse-transcribed using oligo(dT) primer and Mo-MLV reverse transcriptase (Invitrogen) with DNAse I (Ambion) treatment for 30 min. The one-tenth of the produced cDNA was amplified by PCR using Taq DNA polymerase (Invitrogen) and two reporter sequence-specific primers. The PCR products were fluorescently labeled by primer extension with 6-arboxyfluorescein (6-FAM) 5'-labeled reporter sequence-specific primer (2 min at 95 C, 20 s at 68 C and 10 min at 72 C) and these products were digested with 5U of HpaI (New England Biolabs) for 2h at 37 C. The fragments were purified using Qiaquick PCR columns (Qiagen), analyzed on an ABI 3130xL genetic analyzer (Applied Biosystems) with peak positions identified by using a set of X-rhodamine (ROX)-labeled MapMarker1000 molecular weight standards (BioVentures). The raw capillary electrophoresis data was processed using Attagraph software (Attagene).
One may read the AC50 as the concentration giving half of the maximal activity seen. On to `c1cnc2c(c1)ccc1cccnc12`, for which the AC50 was 28.6 µM (active) and the outcome was inactive.

Turning to `O=C(OC(=O)C(F)(F)C(F)(F)F)C(F)(F)C(F)(F)F`, the result was inactive.

`O=C(F)C(F)(F)C(F)(F)C(F)(F)C(F)F`: the molecule was called inactive.

With `C=CC(=O)OCCC(F)(F)C(F)(F)C(F)(F)C(F)(F)C(F)(F)C(F)(F)F`, the molecule was classed as inactive.

For `c1cc[nH]c1`, the molecule was classed as inactive.

As to `CC1CCC(CO)CC1` (stereo not given), the result was inactive.

`O=S(=O)(O)C(F)(F)C(F)(F)C(F)(F)C(F)(F)C(F)(F)C(F)(F)C(F)(F)C(F)(F)C(F)(F)C(F)(F)F`: the result was inactive.

`O=C(CCCN1CCC(O)(c2ccc(Cl)cc2)CC1)c1ccc(F)cc1`: the molecule was classed as inactive.

For `CCO[Si](CCC1CCC2OC2C1)(OCC)OCC` (stereo not given), the molecule was classed as inactive.

Turning to `O=S(=O)(O)c1ccc2cc(O)ccc2c1`, the call was inactive.

Regarding `CC(C)[C@@H]1CC[C@@H](C)C[C@H]1O`, the molecule was classed as inactive.

With `COc1cc([N+](=O)[O-])ccc1N`, the call was inactive.

`CCc1cccc(CC)c1N(COC)C(=O)CS(=O)(=O)O`: the result was inactive.

`CCC1CO1` (stereo not given): the call was inactive.

For the molecule `NNc1nc(-c2ccc([N+](=O)[O-])cc2)cs1`, the molecule was classed as inactive.

In the case of `CCCCCCCCCCCCCC[n+]1ccccc1`, the AC50 was 177 µM (active).

On to `CCC(=O)O`, for which the outcome was inactive.

`Cc1cc(Cc2cc(C)cc(C(C)(C)C)c2O)c(O)c(C(C)(C)C)c1`: the outcome was inactive.

In the case of `C[C@]12CC[C@@H]3c4ccc(O)cc4CC[C@H]3[C@@H]1C[C@@H](O)[C@@H]2O`, the molecule was classed as inactive.

In the case of `CCCCCCCCCCCC(=O)O`, the call was inactive.

Take `CCCCCCCCCCCC`: the molecule was called inactive.

Take `CCOC(C)=O`: the molecule was called inactive.

In the case of `CCC(C)c1ccccc1O` (stereo not given), the call was inactive.

For `O=c1cc(-c2ccccc2)oc2ccc3ccccc3c12`, the molecule was called inactive.

With `CN(CCO)S(=O)(=O)C(F)(F)C(F)(F)C(F)(F)C(F)(F)C(F)(F)C(F)(F)C(F)(F)C(F)(F)F`, the result was inactive.

Consider `c1ccc2c(c1)CCC2`, for which the molecule was called inactive.

Take `FC(F)(F)C1(F)C(F)(F)C(F)(F)C(F)(F)C1(F)F`: the molecule was called inactive.

For `CCCCCCCCCC=CCC1CC(=O)OC1=O` (stereo not given), the molecule was called inactive.

Consider `C[C@]12CC[C@@H]3c4ccc(O)cc4CC[C@H]3[C@@H]1CC[C@@H]2OC(=O)CCC1CCCC1`, for which the call was inactive.

For the molecule `CCCCCC(C)OC(=O)COc1ccc(Cl)c2cccnc12` (stereo not given), the molecule was classed as inactive.

On to `FCOC(C(F)(F)F)C(F)(F)F`, for which the molecule was called inactive.

As to `OCC1CCC(CO)CC1` (stereo not given), the result was inactive.

On to `C=COC(=O)C(C)(C)CCCCCC`, for which the molecule was classed as inactive.

With `CCCCN(C)C`, the molecule was called inactive.

In the case of `O=C(c1cc(O)c(O)c(O)c1)c1ccc(O)c(O)c1O`, the result was inactive.

Consider `O=C(O)C(F)(F)OC(F)(F)C(F)(F)OC(F)(F)C(F)(F)OC(F)(F)C(F)(F)C(F)(F)C(F)(F)F`, for which the AC50 was 24 µM (active) and the molecule was classed as inactive.

Consider `CCCCCCc1ccc(N)cc1`, for which the outcome was inactive.

As for `C=CC(C)(CCC=C(C)C)OC(C)=O` (stereo not given), the result was inactive.
